Test results reported in PubChem BioAssay AID1780 (National Center for Advancing Translational Sciences (NCATS), 2009).
Activity calls are given as the source filed them. Calls follow the shape of the dose curve; as a rule, active = well fitted curve in the direction sought with a large enough effect; inactive = no such curve, though single readings can be large or run the other way.

Target: Pyruvate kinase PKM (Homo sapiens) (UniProt P14618)
Experiment: Confirmation Concentration-Response Assay for Activators of Human Muscle isoform 1 Pyruvate Kinase
Details: purified hPK-M1, Kinase-Glo ATP luminescence, 1 h; series mostly up to 57.5 µM
Excerpt: Confirmatory assay NIH Chemical Genomics Center [NCGC] Matthew G. Vander Heiden, M.D., Ph.D. [Harvard Medical School, 77 Avenue Louis Pasteur, Boston, MA 02115] NCGC Assay Overview: Human pyruvate kinase […] (hPK-M1) enzyme was supplied as a highly purified (>95% pure) preparation from Harvard Medical School and assayed for its ability to generate ATP from ADP using phosphoenolpyruvate (PEP) as a substrate. ATP generation was detected in a coupled reaction by luciferase-mediated luminescence, an ATP-dependent process. Pyruvate kinase substrates, PEP and ADP, were present in the assay at Km and approximately 10-fold below Km respectively. The enzyme was assayed at an intermediate level of activity to screen for both inhibitors and activators.
NCGC Assay Protocol Summary for M1-isoform: Three uL of substrate mix (at r.t.) in assay buffer (50 mM Imidazole pH7.2, 50 mM KCl, 7 mM MgCl2, 0.01% Tween 20, 0.05% BSA) was dispensed into white solid bottom 1,536 well microtiter plates so that the final concentrations of substrates in the assay were 0.1 mM ADP and 0.5 mM PEP. 23 nL of compound were delivered by a pin tool and 1 uL of enzyme mix (final concentration of 1 nM) in assay buffer (4 degree Celsius) was added. Plates were incubated at room temperature for 1 hour. Two uL of detection mix (Kinase-Glo, Promega; at 4 degree Celsius protected from light) was added and luminescence read by a ViewLux (Perkin Elmer) at 1 second exposure/plate. Data were normalized to the uninhibited (row 31). Additionally, a no enzyme and 5-fold enzyme control was dispensed in row 32, split equally between the two conditions.

Pyruvate kinase PKM (Homo sapiens), sequence (P14618 whole entry, looked up, canonical isoform): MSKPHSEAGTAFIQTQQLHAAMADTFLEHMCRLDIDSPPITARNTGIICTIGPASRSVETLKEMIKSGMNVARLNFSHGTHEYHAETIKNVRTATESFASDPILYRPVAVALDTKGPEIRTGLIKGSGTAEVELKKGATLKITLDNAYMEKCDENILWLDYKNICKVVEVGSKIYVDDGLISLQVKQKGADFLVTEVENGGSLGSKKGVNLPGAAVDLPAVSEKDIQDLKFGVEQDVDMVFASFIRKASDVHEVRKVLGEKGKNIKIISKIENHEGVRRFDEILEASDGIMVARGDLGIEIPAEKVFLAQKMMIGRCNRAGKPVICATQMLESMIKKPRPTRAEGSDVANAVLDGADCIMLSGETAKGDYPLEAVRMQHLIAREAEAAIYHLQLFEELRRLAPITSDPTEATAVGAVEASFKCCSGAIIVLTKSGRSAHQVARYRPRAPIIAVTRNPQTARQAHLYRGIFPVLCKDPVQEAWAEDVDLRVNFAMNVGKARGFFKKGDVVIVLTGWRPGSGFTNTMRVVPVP

outcome, inactive:
COc1ccc(S(=O)(=O)N2CCN(S(=O)(=O)c3ccc4c(c3)OCCO4)CC2)cc1
O=C(CN1C(=O)N/C(=C\c2cccn2-c2cccc(C(=O)O)c2)C1=O)Nc1ccccc1F
O=C1CN(S(=O)(=O)c2c(F)cccc2F)CCN1S(=O)(=O)c1ccc2c(c1)OCCO2
O=S(=O)(NCC1CN(S(=O)(=O)c2ccc3c(c2)OCCO3)C1)c1c(F)cccc1F
Cc1cc2c(s1)c1cnn(Cc3ccc(F)cc3F)c(=O)c1n2C
O=S(=O)(c1ccc2c(c1)OCCO2)N1CCN(S(=O)(=O)c2ccccc2F)CC1
CC(=O)c1cc2c(s1)c1cnn(Cc3ccccc3F)c(=O)c1n2C
Cc1cc2c(s1)c1cnn(Cc3cccc(Cl)c3)c(=O)c1n2C
CCCCCn1ncc2c3sc(C)cc3n(C)c2c1=O
O=S(=O)(c1ccc2ccccc2c1)N1CCN(S(=O)(=O)c2c(F)cccc2F)CC1
O=S(=O)(c1ccc(F)cc1)N1CCN(S(=O)(=O)c2ccc3c(c2)OCCO3)CC1
O=S(=O)(c1ccc2c(c1)OCCO2)N1CCN(S(=O)(=O)c2c(F)cccc2F)CC1
O=S(=O)(NCCCNS(=O)(=O)c1c(F)cccc1F)c1ccc2c(c1)OCCO2
Cn1c2ccsc2c2cnn(Cc3ccccc3F)c(=O)c21
COc1cc(F)c(S(=O)(=O)N2CCN(S(=O)(=O)c3ccc4c(c3)OCCO4)CC2)c(F)c1
Cc1cc2c(s1)c1cnn(Cc3ccc(C(C)C)cc3)c(=O)c1n2C
Cc1cc2c(s1)c1cnn(Cc3cccc(F)c3F)c(=O)c1n2C
O=S(=O)(c1ccc2c(c1)OCCO2)N1CCN(S(=O)(=O)c2ccccn2)CC1
C[C@@H]1CN(S(=O)(=O)c2ccc3c(c2)OCCO3)CCN1S(=O)(=O)c1c(F)cccc1F
Cn1c2cc(S(C)=O)sc2c2cnn(Cc3ccccc3F)c(=O)c21 (stereo not given)
O=S(=O)(c1cccc(C(F)(F)F)c1)N1CCN(S(=O)(=O)c2ccc3c(c2)OCCO3)CC1
Cc1cc2c(s1)c1cnn(Cc3ccccc3F)c(=O)c1n2C
Cc1cc2c(s1)c1cnn(Cc3ccc(Cl)cc3)c(=O)c1n2C
Cn1ccc2cc(S(=O)(=O)N3CCN(S(=O)(=O)c4c(F)cccc4F)CC3)ccc21
Cc1cc2c(s1)c1cnn(Cc3ccc(-c4ccccc4)cc3)c(=O)c1n2C
O=S(=O)(c1ccc2c(c1)OCO2)N1CCN(S(=O)(=O)c2c(F)cccc2F)CC1
Cn1c2ccsc2c2ncn(Cc3ccccc3F)c(=O)c21
O=S(=O)(c1c(F)cccc1F)N1CCN(S(=O)(=O)c2c(F)cccc2F)CC1
Cc1ccc(Cn2ncc3c4sc(C)cc4n(C)c3c2=O)c(C)c1
Cc1cc2c(s1)c1cnn(Cc3ccc(S(C)(=O)=O)cc3)c(=O)c1n2C
Cc1cc2c(s1)c1c(C)nn(Cc3ccccc3F)c(=O)c1n2C
COc1ccc(S(=O)(=O)N2CCN(S(=O)(=O)c3ccc(OC)cc3)CC2)cc1
O=S(=O)(c1ccc2c(c1)OCCO2)N1CCN(S(=O)(=O)c2ccc3c(c2)OCCO3)CC1
O=S(=O)(NC1CCN(S(=O)(=O)c2ccc3c(c2)OCCO3)CC1)c1c(F)cccc1F
Cc1cc2c(s1)c1cnn(-c3ccccc3)c(=O)c1n2C
Cc1cc2c(s1)c1cnn(Cc3ccc(C)c(F)c3F)c(=O)c1n2C
Cc1cc2[nH]c3c(=O)n(Cc4ccccc4F)ncc3c2s1
O=C1CN(S(=O)(=O)c2ccc3c(c2)OCCO3)CCN1S(=O)(=O)c1c(F)cccc1F
CSc1cc2c(s1)c1cnn(Cc3ccccc3F)c(=O)c1n2C
O=S(=O)(c1ccc2c(c1)OCCO2)N1CCCN(S(=O)(=O)c2c(F)cccc2F)CC1
